Parameters in all cases: species or system human, MV4-11 + K-562 + COLO205 + SK-N-BE2 + OVCAR-8
One assay deals with ADK. Conditions: read-out: apparent Kd; compound concentrations: 100 nM and 1000 nM (sheet 'Samples'), CATDS: 5.0768617440539301E-2; n = 1.
The test system of another assay is CLK1. To be noted: read-out: apparent Kd; compound concentrations: 100 nM and 1000 nM (sheet 'Samples'), CATDS: 5.4208995397741003E-2; n = 1.
For the next assay, the system named is DYRK1A. To be noted: read-out: apparent Kd; compound concentrations: 100 nM and 1000 nM (sheet 'Samples'), CATDS: 5.0124883186775999E-2; n = 1.
In another assay the test system is GSK3A. Conditions: read-out: apparent Kd; compound concentrations: 100 nM and 1000 nM (sheet 'Samples'), CATDS: 9.7790905070532702E-2; n = 1.
A further assay deals with GSK3B. To be noted: read-out: apparent Kd; compound concentrations: 100 nM and 1000 nM (sheet 'Samples'), CATDS: 0.116009702502103; n = 1.
For another assay, the system named is ICK. Conditions: read-out: apparent Kd; compound concentrations: 100 nM and 1000 nM (sheet 'Samples'), CATDS: 5.3965454645481803E-2; n = 1.
A further assay relates to NQO2. Conditions: read-out: apparent Kd; compound concentrations: 100 nM and 1000 nM (sheet 'Samples'), CATDS: 5.4334591839862598E-2; n = 1.
Another assay has as its system PRKCA. To be noted: read-out: apparent Kd, n = 1.
A further assay relates to PRKCB. Conditions: read-out: apparent Kd, n = 1.
The subject of another assay is PRKCD. Conditions: read-out: apparent Kd, n = 1.
The test system of a further assay is PRKCQ. To be noted: read-out: apparent Kd, n = 1.
For a further assay, the system named is RPS6KA6. Conditions: read-out: apparent Kd; compound concentrations: 100 nM and 1000 nM (sheet 'Samples'), CATDS: 0.14606611193567601; n = 1.
The next assay concerns RPS6KB1. Conditions: read-out: apparent Kd, n = 1.
The subject of a further assay is ADRBK1. To be noted: read-out: apparent Kd; compound concentrations:100 nM and 1000 nM (sheet 'Samples'); n = 1.
The test system of a further assay is AURKA. To be noted: read-out: apparent Kd; compound concentrations:100 nM and 1000 nM (sheet 'Samples'); n = 1.
Another assay concerns CDC42BPA. Conditions: read-out: apparent Kd; compound concentrations:100 nM and 1000 nM (sheet 'Samples'); n = 1.
In another assay the test system is CDC42BPB. To be noted: read-out: apparent Kd; compound concentrations:100 nM and 1000 nM (sheet 'Samples'); n = 1.
A further assay concerns CDC42BPG. Conditions: read-out: apparent Kd; compound concentrations:100 nM and 1000 nM (sheet 'Samples'); n = 1.
The test system of another assay is CDK6. To be noted: read-out: apparent Kd; compound concentrations:100 nM and 1000 nM (sheet 'Samples'); n = 1.
The test system of a further assay is CDKL5. To be noted: read-out: apparent Kd; compound concentrations:100 nM and 1000 nM (sheet 'Samples'); n = 1.
The next assay relates to CHEK1. Conditions: read-out: apparent Kd; compound concentrations:100 nM and 1000 nM (sheet 'Samples'); n = 1.
A further assay deals with CSNK1G1. To be noted: read-out: apparent Kd; compound concentrations:100 nM and 1000 nM (sheet 'Samples'); n = 1.
A further assay deals with FN3KRP. Conditions: read-out: apparent Kd; compound concentrations:100 nM and 1000 nM (sheet 'Samples'); n = 1.
The subject of a further assay is MTHFD1. Conditions: read-out: apparent Kd; compound concentrations:100 nM and 1000 nM (sheet 'Samples'); n = 1.
The subject of the next assay is NUAK1. To be noted: read-out: apparent Kd; compound concentrations:100 nM and 1000 nM (sheet 'Samples'); n = 1.
The test system of a further assay is NUAK2. Conditions: read-out: apparent Kd; compound concentrations:100 nM and 1000 nM (sheet 'Samples'); n = 1.
The next assay relates to PDXK. Conditions: read-out: apparent Kd; compound concentrations:100 nM and 1000 nM (sheet 'Samples'); n = 1.
In a further assay the test system is PKN1. To be noted: read-out: apparent Kd; compound concentrations:100 nM and 1000 nM (sheet 'Samples'); n = 1.
Another assay concerns PKN2. To be noted: read-out: apparent Kd; compound concentrations:100 nM and 1000 nM (sheet 'Samples'); n = 1.
A further assay concerns PRKAA1. Conditions: read-out: apparent Kd; compound concentrations:100 nM and 1000 nM (sheet 'Samples'); n = 1.
The test system of another assay is PRKACA. To be noted: read-out: apparent Kd; compound concentrations: 100 nM and 1000 nM (sheet 'Samples'), CATDS: 9.7859849759824202E-2; n = 1.
The subject of a further assay is PRKACB. Conditions: read-out: apparent Kd; compound concentrations:100 nM and 1000 nM (sheet 'Samples'); n = 1.
The next assay relates to PRKAG1. Conditions: read-out: apparent Kd; compound concentrations:100 nM and 1000 nM (sheet 'Samples'); n = 1.
In another assay the test system is PRKAG2. Conditions: read-out: apparent Kd; compound concentrations:100 nM and 1000 nM (sheet 'Samples'); n = 1.
Another assay has as its system PRKG1. To be noted: read-out: apparent Kd; compound concentrations:100 nM and 1000 nM (sheet 'Samples'); n = 1.
The test system of another assay is PRKX;PRKY. Conditions: read-out: apparent Kd; compound concentrations:100 nM and 1000 nM (sheet 'Samples'); n = 1.
The subject of the next assay is ROCK1. Conditions: read-out: apparent Kd; compound concentrations:100 nM and 1000 nM (sheet 'Samples'); n = 1.
Another assay concerns ROCK2. To be noted: read-out: apparent Kd; compound concentrations:100 nM and 1000 nM (sheet 'Samples'); n = 1.
In another assay the test system is RPS6KA5. Conditions: read-out: apparent Kd; compound concentrations:100 nM and 1000 nM (sheet 'Samples'); n = 1.
[1] abbreviates: compound concentrations:100 nM and 1000 nM (sheet 'Samples').

Structures are written as SMILES. Read-outs that look alike come from different tables or passages of the source.

With `Cn1cc(C2=C(c3cn(CCCNC(=N)N)c4ccccc34)C(=O)NC2=O)c2ccccc21` [RO0318352-000], the potency estimated from few doses is 1420 nM with ADK; 1010 nM in the assay on CLK1; 1530 nM in the assay on DYRK1A; 125 nM in the assay with GSK3A; 83.7 nM in the assay with GSK3B; 1040 nM in the assay on ICK. The potency estimated from few doses in the assay with NQO2 is 1000 nM; in the assay on PRKCA (compound concentrations: 100 nM and 1000 nM (sheet 'Samples'), CATDS: 0.15913397901311099) it was 45.1 nM; in the assay on PRKCB (compound concentrations: 100 nM and 1000 nM (sheet 'Samples'), CATDS: 9.8351239927142994E-2), 124 nM; with PRKCD (compound concentrations: 100 nM and 1000 nM (sheet 'Samples'), CATDS: 0.131457549494816), 64.4 nM; in the assay on PRKCQ (compound concentrations: 100 nM and 1000 nM (sheet 'Samples'), CATDS: 0.25317838429330802), 21.7 nM; in the assay on RPS6KA6, 52.6 nM. The potency estimated from few doses in the assay with RPS6KB1 (compound concentrations: 100 nM and 1000 nM (sheet 'Samples'), CATDS: 4.9333736806527098E-2) was 1670 nM.

On to `COc1ccc(O)c(C(=O)c2ccc(C(=O)O[C@@H]3CCCNC[C@H]3NC(=O)c3ccncc3)cc2)c1F.Cl` [RO0480500-002], for which the potency estimated from few doses in the assay on ADRBK1 is 119 nM; with AURKA it was 693 nM; in the assay on CDC42BPA, 413 nM; with CDC42BPB, 51.3 nM; with CDC42BPG, 630 nM; in the assay with CDK6, 2090 nM. Further, the potency estimated from few doses in the assay on CDKL5 was 237 nM; with CHEK1, 26.5 nM; in the assay with CSNK1G1 it was 2260 nM; in the assay on FN3KRP it was 764 nM; with MTHFD1, 1020 nM; in the assay with NUAK1, 16.5 nM. Moreover, the potency estimated from few doses with NUAK2 is 150 nM; with PDXK, 1410 nM; in the assay with PKN1 it was 116 nM; with PKN2 it was 241 nM; in the assay with PRKAA1 it was 485 nM; with PRKACA it was 12.8 nM. Besides, the potency estimated from few doses in the assay on PRKACB is 21.1 nM; in the assay with PRKAG1, 1510 nM; in the assay with PRKAG2, 75 nM; with PRKCA (setting [1]) it was 227 nM; in the assay with PRKCB (setting [1]) it was 506 nM; with PRKCD (setting [1]) it was 25.7 nM. Besides, the potency estimated from few doses is 769 nM with PRKCQ (setting [1]); 4.47 nM with PRKG1; 40.2 nM in the assay on PRKX;PRKY; 19.2 nM with ROCK1; 19.1 nM in the assay on ROCK2; 75 nM in the assay on RPS6KA5. Moreover, the potency estimated from few doses in the assay with RPS6KB1 (setting [1]) was 38.6 nM.

The record behind these values is publication PMC11062922 (Nature Chemical Biology, 2023).
